The supplement of paper PMC7801607

How the values were obtained:
CHO = assay: % viability of CHO cells (MTT); higher = less toxic; settings: 48 h
Summary of the method: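 CHO cells were seeded at 10^6 cells/well in 200 µL and left overnight to attach. The medium was then replaced with fresh medium containing compound at 2 or 20 µM for 48 h. Survival was read colorimetrically with the tetrazolium (MTT) assay. Percent viability was expressed relative to untreated cells.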

HepG2-A16-CD81 = assay: % inhibition of HepG2 viability (CellTiter-Glo); higher = more toxic; settings: 5 µM
[1] = system: Plasmodium falciparum NF54 stage IV/V gametocytes; assay: % inhibition of gametocyte viability (PrestoBlue); higher = more inhibition; settings: 48 h
Summary of the method: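 Stage IV/V NF54 gametocytes (2% gametocytaemia, 5% haematocrit, 100 µL/well) were exposed to compound at 1 or 5 µM. Incubation was 48 h at 37 °C, stationary and hypoxic, followed by 10 µL PrestoBlue for 2 h. Fluorescence at 612 nm was read on 70 µL of transferred supernatant. Percent inhibition of gametocyte viability was normalised to DMSO and kill controls from a single run.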

[2] = system: Plasmodium falciparum NF54 asexual blood stage; assay: % inhibition of asexual blood stage proliferation (pLDH); higher = more inhibition; settings: 72 h
Summary of the method: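 Plasmodium falciparum NF54 ring-stage cultures (1% haematocrit, 2% parasitaemia) were exposed to compound at 2 or 20 µM in 96-well plates. Incubation was 72 h at 37 °C under 4% CO2, 3% O2 and 93% N2. Survival was read colorimetrically at 620 nm with the parasite lactate dehydrogenase assay. Percent inhibition of asexual proliferation was normalised to DMSO and kill controls, and the screen was run on two separate occasions.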

[3] = system: Plasmodium falciparum NF54 stage IV/V gametocytes; assay: % inhibition of gametocyte viability (ATP bioluminescence); higher = more inhibition; settings: 24 h
Summary of the method: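 In 96-well plates, compound at 1 or 5 µM was added to 30,000 density-gradient-enriched stage IV/V NF54 gametocytes per well and incubated for 24 h at 37 °C. ATP readout used the Promega BacTiter Glo bioluminescence system. Percent inhibition of gametocyte viability comes from a single run, normalised to control wells.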

[4] = system: Plasmodium falciparum NF54 stage IV/V gametocytes; assay: % inhibition of gametocyte viability (luciferase reporter); higher = more inhibition; settings: 48 h
Summary of the method: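 Luminescence from 30 µL lysate combined with 30 µL Promega luciferin substrate was recorded on a GloMax-Multi+ reader using 10 s integration. The lysate came from stage IV/V NF54-Pfs16-GFP-Luc gametocytes (2% gametocytaemia, 2% haematocrit) held with compound at 1 or 5 µM for 48 h at 37 °C under stationary, hypoxic conditions. Percent inhibition was normalised against controls run once.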

[5] = system: Plasmodium berghei ANKA liver stage in HepG2-A16-CD81; assay: % inhibition of liver stage parasite viability (luciferase); higher = more inhibition; settings: 5 µM; 48 h
Method: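 Single-concentration screen of the MMV Pandemic Response Box. P. falciparum NF54 asexual blood stages: pLDH assay, 72 h at 37 °C, 2 and 20 µM, n=2. Stage IV/V gametocytes (NF54): luciferase reporter (NF54-Pfs16-GFP-Luc, 48 h), ATP bioluminescence (24 h) and PrestoBlue (48 h) at 1 and 5 µM, n=1. P. berghei liver stage (luciferase in HepG2-A16-CD81, 48 h post infection) at 5 µM, n=4. All normalised to DMSO and kill controls as % inhibition.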
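For % inhibition of HepG2 viability (CellTiter-Glo) in this document: HepG2-A16-CD81 hepatoma cells plated as in the liver-stage assay but without sporozoites, with DMSO wells as negative and 25 µM puromycin as positive control.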

SMILES	% viability of CHO cells (CHO; 2 µM)	% viability of CHO cells (CHO; 20 µM)	% inhibition of HepG2 viability (HepG2-A16-CD81)	% inhibition of gametocyte viability ([1]; 1 µM)	% inhibition of gametocyte viability ([1]; 5 µM)	% inhibition of asexual blood stage proliferation ([2]; 2 µM)	% inhibition of asexual blood stage proliferation ([2]; 20 µM)	% inhibition of gametocyte viability ([3]; 1 µM)	% inhibition of gametocyte viability ([3]; 5 µM)	% inhibition of gametocyte viability ([4]; 1 µM)	% inhibition of gametocyte viability ([4]; 5 µM)	% inhibition of liver stage parasite viability [5]
C[C@H](c1cccc2ccccc12)N(C)Cc1ccccc1	98.5%	116%	0.334%	6.61%	7.59%	9.39%	18.9%	< 0%	< 0%	< 0%	< 0%	19.1%
NS(=O)(=O)c1ccc(NC(=O)NC(c2ccccc2)c2ccccc2)cc1	258%	58.6%	4.57%	< 0%	7.57%	3.15%	82.5%	< 0%	< 0%	< 0%	< 0%	19.3%
C(=C\c1nc2ccccc2[nH]1)/c1ccc2c(c1)OCO2	110%	50.4%	6.95%	57.1%	71.2%	15.3%	29.1%	< 0%	< 0%	5.91%	73.3%	-23.6%
CC(C)Oc1ccc(-c2nc(-c3cccc4c3CC[C@@H]4NCCO)no2)cc1C#N	113%	117%	-1.14%	16.7%	7.83%	78.4%	87.9%	14.3%	84.7%	< 0%	< 0%	21.6%
CC(=O)N[C@H](C)C(=O)N[C@H](Cc1ccccc1)C(=O)O	91.7%	87.7%	8.11%	< 0%	-0.199%	24.6%	81.8%	< 0%	< 0%	17.2%	< 0%	0.6%
O=C(O)c1cc(-c2ccc(Br)cc2)nc2ccc(Cl)cc12	96.8%	111%	3.15%	14.7%	5.76%	7.74%	-6.63%	< 0%	< 0%	< 0%	< 0%	-34.6%
O=C(c1nc2c(C(F)(F)F)cc(C3CC3)cn2c1Cl)N1CCN([C@H]2CC[C@H](O)CC2)C(=O)C1	100%	116%	0.895%	28.7%	6.18%	14.7%	46.1%	10.1%	1.45%	3.76%	< 0%	16.9%
O=c1[nH]c(=O)n(Cc2cccc(Oc3ccccc3)c2)cc1Nc1ccccc1	116%	65.4%	7.38%	< 0%	< 0%	-152%	47.8%	< 0%	< 0%	< 0%	< 0%	-3.63%
C[C@H]1[C@@H](c2cccc(C(F)(F)F)c2)OC(=O)N1C(=O)NCc1cncc2ccccc12	93.8%	118%	12.1%	< 0%	27.7%	-2.37%	30.8%	< 0%	< 0%	< 0%	< 0%	63.9%
Nc1nc(O)ncc1F	118%	21.7%	0.135%	3.77%	< 0%	-11%	-2.89%	< 0%	< 0%	< 0%	< 0%	7.9%
CN(Cc1ccc(C(C)(C)C)cc1)Cc1cccc2ccccc12	92.4%	110%	2.12%	7.34%	8.91%	-5.03%	71.1%	< 0%	< 0%	< 0%	< 0%	10.2%
N=c1n(CCN2CCCCC2)c2ccccc2n1CC(O)COc1ccc(Cl)cc1Cl (centres undefined)	82.7%	-3.8%	5.14%	38.8%	66%	76.8%	85.7%	85.7%	88.1%	40.7%	97%	-0.075%
COc1ccc(C)cc1NC(=O)c1ccc(S(=O)(=O)N2CCCCC2)cc1	128%	156%	6.14%	0.335%	3.85%	1.42%	32.8%	< 0%	< 0%	< 0%	< 0%	30%
O=C(NC(=O)N1CCCc2ccccc21)c1ccc(Cl)cc1Cl	95.4%	99.1%	-0.619%	0.538%	13.4%	1.37%	-6.87%	< 0%	< 0%	< 0%	< 0%	36.8%
CC[C@H]1OC(=O)[C@H](C)[C@@H](O[C@H]2C[C@@](C)(OC)[C@@H](O)[C@H](C)O2)[C@H](C)[C@@H](O[C@@H]2O[C@H](C)C[C@H](N(C)C)[C@H]2O)[C@](C)(O)C[C@@H](C)C(=O)[C@H](C)[C@@H](O)[C@]1(C)O	90.8%	55.1%	3.5%	21%	21%	-1.14%	14.1%	< 0%	< 0%	< 0%	< 0%	34%
CCC(C)n1ncn(-c2ccc(N3CCN(c4ccc(OCC5COC(Cn6cncn6)(c6ccc(Cl)cc6Cl)O5)cc4)CC3)cc2)c1=O (centres undefined)	119%	119%	26.2%	2.77%	1.55%	10.1%	83.4%	3.02%	< 0%	< 0%	< 0%	46.4%
CCc1cc(Nc2cc(=O)n(CCN3CCN(C(=O)c4ccccc4)CC3)c(=O)[nH]2)ccc1C	93.2%	103%	-1.38%	< 0%	23.7%	-6.84%	61.3%	< 0%	< 0%	< 0%	9.16%	10.7%
NC[C@H]1O[C@H](O[C@H]2[C@H](O)[C@@H](O[C@H]3O[C@H](CO)[C@@H](O)[C@H](N)[C@H]3O)[C@H](N)C[C@@H]2N)[C@H](N)C[C@@H]1O	111%	8.4%	-3.85%	< 0%	1.53%	-2.54%	18.7%	< 0%	< 0%	< 0%	6.32%	36.3%
CN(C)c1[nH]c(=O)ncc1F	111%	104%	11.9%	< 0%	< 0%	-4.48%	8.8%	2.44%	< 0%	< 0%	< 0%	26.1%

SMILES	% viability of CHO cells (CHO; 2 µM)	% viability of CHO cells (CHO; 20 µM)	% inhibition of HepG2 viability (HepG2-A16-CD81)	% inhibition of gametocyte viability ([1]; 1 µM)	% inhibition of gametocyte viability ([1]; 5 µM)	% inhibition of asexual blood stage proliferation ([2]; 2 µM)	% inhibition of asexual blood stage proliferation ([2]; 20 µM)	% inhibition of gametocyte viability ([3]; 1 µM)	% inhibition of gametocyte viability ([3]; 5 µM)	% inhibition of gametocyte viability ([4]; 1 µM)	% inhibition of gametocyte viability ([4]; 5 µM)	% inhibition of liver stage parasite viability [5]
CN(C)CCCOc1ccc(-c2ccc3ncc4c(c3c2)n(C2CCOCC2)c(=O)n4C)cn1	99.8%	75.9%	4%	61.8%	91.9%	68.1%	57.1%	18.7%	33.7%	78.1%	92%	64.6%
Cc1ncc([N+](=O)[O-])n1CC(O)CN1CCOCC1 (centres undefined)	106%	55.4%	-2.47%	< 0%	< 0%	30.7%	75.1%	< 0%	< 0%	0.715%	1.52%	25.3%
CN(C)[C@@H]1C(=O)C(C(N)=O)=C(O)[C@@]2(O)C(=O)C3=C(O)c4c(O)c(NC(=O)CN5CCCC5)cc(F)c4C[C@H]3C[C@@H]12	99.3%	125%	21%	13.1%	< 0%	72.1%	88%	< 0%	< 0%	< 0%	< 0%	-4.53%
COc1ccc2c(c1)cc(CNC(=O)c1cc3ccccc3o1)n2CC(=O)O	90.6%	111%	3.58%	< 0%	26%	-3.06%	7.62%	1.71%	< 0%	< 0%	< 0%	24.3%
OB1OCc2c1ccc(Cl)c2F	95.7%	101%	-0.44%	8.58%	< 0%	0.633%	36.7%	< 0%	< 0%	< 0%	< 0%	7.88%
O=C(NO)C1(CS(=O)(=O)c2ccc(Oc3ccc(Cl)cc3)cc2)CCOCC1	108%	76.6%	7.05%	22.6%	28.2%	28.1%	34.1%	< 0%	< 0%	2.48%	< 0%	35.5%
COc1cc(C(C(=O)NC2CCCCC2)N(C(=O)Cc2c[nH]c3ccccc23)c2ccc(C(C)C)cc2)cc(OC)c1OC (centres undefined)	90.8%	90.4%	1.92%	18.7%	22.7%	22.1%	71.8%	< 0%	7.49%	1.84%	18.1%	18.7%
O=C(O)c1ccc(-c2ccc(O[C@H]3O[C@H](CO)[C@@H](O)[C@H](O)[C@@H]3O)cc2)cc1	94%	102%	-2.59%	< 0%	3.77%	0.633%	16.6%	< 0%	< 0%	< 0%	12.4%	29.4%
O=C(NNC(=S)Nc1ccc(Cl)cc1)c1ccncc1	116%	76.6%	4.57%	6.58%	< 0%	3.73%	-4.99%	< 0%	< 0%	< 0%	< 0%	5.18%
O=C(Nc1ccc(-c2ccccc2)cc1)C1=C(O)C(Cc2ccccc2)OC1=O (centres undefined)	93.6%	90.4%	13.1%	< 0%	13.8%	39.5%	101%	< 0%	< 0%	< 0%	< 0%	44.3%
CONC(=N)c1ccc(-c2ccc(-c3ccc(C(=N)NOC)cc3)o2)cc1	111%	121%	2.49%	11.8%	9.28%	-3.01%	1.5%	0.615%	< 0%	< 0%	< 0%	4.65%
NC1C2CC3CC(C2)CC1C3 (centres undefined)	78.9%	70.3%	-1.51%	21.5%	18.1%	76.1%	43.4%	6.86%	5.87%	9.54%	9.98%	9.47%
CC#C[C@]1(O)CC[C@H]2[C@@H]3CCC4=CC(=O)CCC4=C3[C@@H](c3ccc(N(C)C)cc3)C[C@@]21C	89.5%	130%	0.01%	< 0%	< 0%	15.1%	53.8%	< 0%	< 0%	2.32%	< 0%	15.2%
Nc1nc(N)c2c(Sc3ccccc3)cccc2n1	107%	100%	13.7%	< 0%	4.25%	47.8%	77.9%	< 0%	2.83%	< 0%	< 0%	48.9%
O=[N+]([O-])/C(Br)=C/c1ccc(Br)o1	89.2%	99.8%	-4.63%	23.1%	57%	27.6%	2.9%	6.32%	14.3%	4.3%	49.5%	15.9%
CSc1ccc2c(c1)C(N1CCN(C)CC1)Cc1ccccc1S2 (centres undefined)	90.7%	137%	-7.96%	< 0%	< 0%	26.2%	73.7%	20.9%	44.2%	1.22%	4.12%	23%
COC(=O)Nc1nc2cc(Sc3ccccc3)ccc2[nH]1	103%	101%	32.9%	< 0%	11.8%	-7.16%	5.37%	3.38%	< 0%	< 0%	< 0%	-25.4%
CCCCN1C[C@H](O)[C@@H](O)[C@H](O)[C@H]1CO	104%	108%	-0.43%	< 0%	1.8%	18.5%	43.4%	3.94%	< 0%	< 0%	< 0%	10.9%
